Screen size: about 65,000 compounds; about 2,100 (3.2%) showed an effect of 50% or more. The median lay at about -52%. The sample as a whole holds a higher share of strong results than the screen did.
The molecules below were run on Plasmodium falciparum (assay: Screen against P. falciparum Asexual Blood Stage (ABS), at 5uM). Conditions: tested at 5 uM.
Assay type: functional, Dd2
`CCn1ccnc1CN(C)C1CCCN(CCCc2ccccc2)C1` (stereo unspecified) showed an INHIBITION of 86.8%. In the case of `O=C1CSC(c2cccnc2)c2c(n(C3CCOCC3)[nH]c2=O)N1` (stereo unspecified), the INHIBITION is reported as -140%. Molecule `Cc1nn(C)c(C)c1CCn1cncc1-c1ccc2c(c1)CC(C)N2C` (stereo unspecified) has an INHIBITION of 82.6%. `O=C(c1ccccc1)C1CCN(Cc2cc3c(cc2O)CCC3)CC1` was tested, and the INHIBITION was 90.1%. `CCCN1CCN(C(=O)c2ccnc(N)c2)[C@H]2CS(=O)(=O)C[C@H]21` showed an INHIBITION of -88.3%. `O=C(Cc1ccccn1)N1CCN2C[C@H](Oc3cccc(F)c3)C[C@H]2C1` gave an INHIBITION of -85.6%. `O=C1[C@@H]2CCN(Cc3ccoc3)C[C@@H]2OCCN1c1cccnc1` was tested, and the INHIBITION was 23.5%. `CC(Cc1ccccn1)N(C)Cc1ccc2c(c1)CCO2` (stereo unspecified) was tested, and the INHIBITION was 8.31%. With `Cc1cc(S(=O)(=O)N2C[C@H](C3CC3)[C@@H](N)C2)c(C)s1` the INHIBITION was 86.1%. For `CN1CCO[C@H]2CN(C(=O)c3ccncc3F)C[C@H]21`, the INHIBITION was -54.5%. With `CC(C)(C)CC(=O)N1C[C@@H]2C[C@@H]1CN2` the INHIBITION was 30%. `Cc1nnsc1CN1C[C@@H]2CC[C@H]1CN(Cc1ccccn1)C2` was tested, and the INHIBITION was -2.06%. `Cc1cccc(CN2C(=O)C[C@H]3[C@@H]2CCN3Cc2ccco2)n1` showed an INHIBITION of 13.4%. `c1cnc(NC[C@@H]2CCC[C@@H]3CN(Cc4csnn4)C[C@@H]32)nc1` was tested, and the INHIBITION was 47.7%. With `COc1ncccc1CN1CC[C@H]2O[C@@H](c3nnc(C)o3)CC[C@H]21` the INHIBITION was -71.9%. With `c1ccc(CO[C@@H]2CN(Cc3cccnc3)[C@@H]3COC[C@@H]32)nc1` the INHIBITION was -165%. For `c1cncc(CN2C[C@H]3CCC[C@@H](CNc4cnccn4)[C@H]3C2)c1`, the INHIBITION was -3.45%. Molecule `Cc1ncc(CN(Cc2ccccn2)Cc2ccccc2Cl)n1C` has an INHIBITION of 91.6%. For `COc1ccccc1C1SCC(=O)Nc2c1c(=O)[nH]n2C1CCCCC1` (stereo unspecified), the INHIBITION was -98.6%. `Cc1ccc(O[C@@H]2C[C@H]3CN(c4ncc(F)cn4)CCN3C2)cc1` gave an INHIBITION of -98.8%. Molecule `c1ccc2c(c1)CCC21CN(CCc2ccncc2)CCO1` (stereo unspecified) has an INHIBITION of -30.5%. In the case of `CCN1CC(c2ccccc2)CC2(CCN(Cc3ncc[nH]3)CC2)C1` (stereo unspecified), the INHIBITION is reported as 88.1%. Work on `Cn1ccnc1NC[C@@H]1CCC[C@@H]2CN(Cc3cccnc3)C[C@@H]21` yielded an INHIBITION of -26.3%. For `Cc1ccc(CNC(C)c2cc(F)ccc2N2CCN(C)CC2)o1` (stereo unspecified), the INHIBITION was 83.7%. With `Cc1cc(N2CCCC(O)(CN(C)C)C2)c2cc3c(cc2n1)OCO3` (stereo unspecified) the INHIBITION was 80.2%. `O=C1NCC[C@]12CN(Cc1ccncc1)C[C@H]2c1ccccc1` gave an INHIBITION of -70.3%. With `c1cc(CN2CC[C@H]3C[C@H](c4nc(C5CC5)cs4)O[C@@H]3C2)ccn1` the INHIBITION was -49.9%. In the case of `COc1ncnc(N)c1CNCCc1ccccc1`, the INHIBITION is reported as -136%. `CCc1[nH]c(C2(N)CCCC2)nc(=O)c1C` showed an INHIBITION of -32.3%. In the case of `COc1ccc(Cl)cc1CC(=O)N1CCN(CC(C)O)CC1` (stereo unspecified), the INHIBITION is reported as -132%. `O=C1CC2(CCN(Cc3cccnc3)C2)CN1c1cccc(F)c1` (stereo unspecified) was tested, and the INHIBITION was -34.7%.

Source: ChEMBL document CHEMBL4513216, “Probing the Open Global Health Chemical Diversity Library for Multistage-Active Starting Points for Next-Generation Antimalarials” (ACS Infect Dis, 2020)
